# From PubChem BioAssay (Tox21)
# Records with an inconclusive call do not appear. Calls of active or inactive are those of the source. The call rests on the fitted dose curve; in most records, active means well fitted cell-killing curve with a large enough effect in the repeat runs; inconclusive means weak or mixed curves; inactive means flat fitted curve, though single readings scatter.
# Assay: qHTS RealTime-Glo MT Cell Viability Assay in HepG2 cells - 8 hour (AID 1224873); further: nearly all actives have a fitted effect of over 55% in size
# Conditions: RealTime-Glo luminescence; series mostly up to 76.8 µM; viability change, negative = cytotoxic: at the top concentration
# Source text: National Center for Advancing Translational Sciences [NCATS]
# NIH Chemical Genomics Center [NCGC]
# U.S. Environmental Protection Agency [EPA]
# National Institutes of Environmental Health Sciences [NIEHS]
# National Toxicology Program [NTP]
# U.S. Food and Drug Administration [FDA]
# Measure of cell viability is critical in the cell-base assay. Analysis of cell viability is necessary for the characterization of cell responses to cytotoxic drugs and environmental stress. A RealTime-Glo MT Cell Viability Assay to monitor cell viability in real time of continues cell culture during 40 hours of compound treatment was used to screen Tox21 10K library compounds in HepG2 cells. The RealTime-Glo MT Cell Viability Assay is a nonlytic, homogeneous, bioluminescent method to measure cell viability in real time using a simple, plate-based method. The assay involves adding NanoLuc luciferase and a cell-permeant prosubstrate to cells in culture. Viable cells reduce the proprietary prosubstrate to generate a substrate for NanoLuc luciferase. This substrate diffuses from cells into the surrounding culture medium, where it is rapidly used by the NanoLuc Enzyme to produce a luminescent signal. The signal correlates with the number of viable cells, making the assay well suited for cytotoxicity studies.
# Tox21 Assay Protocol Summary:
# The mixture of HepG2 cell suspension and reagents were dispensed at 600cells/6 ul/well in 1536-well tissue culture treated black solid bottom plates using a Multidrop dispenser. After the assay plates were incubated at a 37 C/5% CO2 incubator for 5 hours, 23 nL of compounds dissolved in DMSO, positive and negative controls was transferred to the assay plate by a pintool work station. The plates were incubated at 37 C for 40 hours. The luminescence intensity were measured at 0h, 8h, 16h, 24h, 32h and 40h time points using ViewLux plate reader during compound treatment.
# On the % scale 0 is the no-effect control and ±100 the full control effect.
row,SMILES,"viability change, negative = cytotoxic"
1,CCOP(=S)(OCC)Oc1ncn(-c2ccccc2)n1,-18.8% (inactive)
2,CNC(=O)N(C)c1nc2ccccc2s1,-1.65% (inactive)
3,CCCCc1c(C)nc(NCC)[nH]c1=O,-4.63% (inactive)
4,Fc1ccc(C2(Cn3cncn3)OC2c2ccccc2Cl)cc1 (stereo not given),-20.7% (inactive)
5,CC(C)(C)OC(=O)c1ncn2c1[C@@H]1CCCN1C(=O)c1c(Br)cccc1-2,7.77% [at 35.3 µM] (inactive)
6,CCCCP(CCCC)CCCC,2.63% (inactive)
7,CCOC(=O)CP(=O)(OCC)OCC,3.79% (inactive)
8,O=C1OC(CCN2CCCCC2)OC1(c1ccccc1)c1ccccc1 (stereo not given),-14.1% [at 35.3 µM] (inactive)
9,C#C[C@]1(O)C=C[C@H]2[C@@H]3CCC4=CC(=O)CC[C@@H]4[C@H]3CC[C@@]21CC,-16.2% [at 35.3 µM] (inactive)
10,CNCC(=O)c1ccc(O)c(O)c1,-0.18% [at 35.3 µM] (inactive)
11,O=[N+]([O-])c1cccc2cccnc12,-3.76% (inactive)
12,C1CCC(C2CCCCC2)CC1,0.134% (inactive)
13,COP(N)(=S)Oc1ccccc1C(=O)OC(C)C (stereo not given),2.45% (inactive)
14,C[C@]12CC[C@H]3[C@@H](CC=C4C[C@@H](O)CC[C@@]43C)[C@@H]1CC[C@@H]2O,0.106% [at 35.3 µM] (inactive)
15,OCCBr,0.577% (inactive)
16,O=S(=O)(O)C(F)(F)C(F)(F)C(F)(F)C(F)(F)C(F)(F)C(F)(F)F,6.9% (inactive)
17,O=C(Cc1ccccc1)OCc1ccccc1,0.0295% (inactive)
18,O=C1CN2CCOC2(c2ccccc2Cl)c2cc(Cl)ccc2N1 (stereo not given),-6.41% [at 35.3 µM] (inactive)
19,CCC#N,0.349% (inactive)
20,N#Cc1ccncc1,0.896% (inactive)

row,SMILES,"viability change, negative = cytotoxic"
1,CCCCOC(=O)c1ccccc1C(=O)O,7.8% (inactive)
2,O=C(CCN1CC1)OCC(CO)(COC(=O)CCN1CC1)COC(=O)CCN1CC1,2.15% (inactive)
3,COC(=O)c1ccccc1S(=O)(=O)NC(=O)Nc1nc(C)cc(C)n1,0.867% (inactive)
4,O=C(O)c1ccc2[nH]cc(CCCCN3CC=C(c4ccccc4)CC3)c2c1,-9.21% [at 35.3 µM] (inactive)
5,CSc1nc(N=[N+]=[N-])nc(NC(C)C)n1,2.28% (inactive)
6,CC1=C(C(=O)Nc2ccccc2)S(=O)(=O)CCO1,-6.75% (inactive)
7,COc1cc(OC)nc(NC(=O)NS(=O)(=O)c2ncccc2OCC(F)(F)F)n1,4.5% (inactive)
8,Oc1c(Cl)cccc1Cl,0.622% (inactive)
9,CCCCCCI,-15% (inactive)
10,CCCCCCBr,-0.189% (inactive)
11,CCC1(c2ccccc2)C(=O)N=C(O)NC1=O (stereo not given),-0.608% (inactive)
12,Cc1ncc(CNC(=O)N(CCCl)N=O)c(N)n1,-0.552% [at 35.3 µM] (inactive)
13,ClCCCN1CCN(c2cccc(Cl)c2)CC1,-4.46% [at 35.3 µM] (inactive)
14,C[C@]12CC[C@H]3[C@@H](CCC4=CC(=O)CC[C@@]43C)[C@@H]1CC[C@@H]2C(=O)O,-0.0725% [at 35.3 µM] (inactive)
15,CCNc1nc(NC(C)C)nc(OC)n1,4.13% (inactive)
16,C=C(C)CN(CC)c1c([N+](=O)[O-])cc(C(F)(F)F)cc1[N+](=O)[O-],-12.1% (inactive)
17,c1cc[c]([Hg][c]2ccccc2)cc1,-16.4% (inactive)
18,ClC(Cl)C(Cl)Cl,1.79% (inactive)
19,O=[N+]([O-])c1ccc(CBr)cc1,1.43% (inactive)
20,COc1cccc(C(=O)NN(C(=O)c2cc(C)cc(C)c2)C(C)(C)C)c1C,-19.6% (inactive)
